From PubChem BioAssay
An excerpt weighted towards active compounds, which were near 6.1% of everything screened.
ATXN viability = Viability Counterscreen for Primary qHTS for Inhibitors of ATXN expression | actives 0.49% (n = 400,000) | Potency, µM (top dose mostly 56.7 µM), most hits filed as cytotoxic | S2 cells (HEK-293 line with an ATXN2-luciferase reporter) viability, CellTiter-Fluor protease fluorescence, 24 h | AID 651635, 2014; also: nearly all actives have a fitted effect of over 40% in size
RORg inh = qHTS for inhibitors of ROR gamma transcriptional activity. Drosophila S2 Gal4-RORgamma UAS-luciferase reporter, 20 h. actives 5.4% (n = 310,000). Potency, µM (top dose mostly 53.6 µM), without a hit: at the top dose activity change, negative = inhibition, most hits filed as inhibitors. Nuclear receptor ROR-gamma (Mus musculus), P51450; also: % is scaled to controls: 0 for no effect and ±100 for the full control effect; nearly all actives have a fitted effect of over 60% in size
Target sequence (P51450 whole entry, looked up, the tested form may be a part): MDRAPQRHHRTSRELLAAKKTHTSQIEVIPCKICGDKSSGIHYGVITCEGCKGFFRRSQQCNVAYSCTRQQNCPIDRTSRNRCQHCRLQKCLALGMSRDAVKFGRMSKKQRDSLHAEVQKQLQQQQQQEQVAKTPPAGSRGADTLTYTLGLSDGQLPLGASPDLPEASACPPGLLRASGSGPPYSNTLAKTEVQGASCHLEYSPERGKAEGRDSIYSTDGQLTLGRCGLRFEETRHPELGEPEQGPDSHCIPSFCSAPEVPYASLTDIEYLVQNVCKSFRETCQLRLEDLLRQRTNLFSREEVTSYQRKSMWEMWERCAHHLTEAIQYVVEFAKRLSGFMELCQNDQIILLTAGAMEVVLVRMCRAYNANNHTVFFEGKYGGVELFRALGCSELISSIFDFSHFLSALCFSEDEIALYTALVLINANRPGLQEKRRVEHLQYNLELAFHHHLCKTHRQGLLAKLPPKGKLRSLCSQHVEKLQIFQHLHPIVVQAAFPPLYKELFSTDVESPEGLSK
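In this cell-based reporter format, copper sulfate (700 uM final) drives Gal4–ROR gamma fusion expression from a metallothionein promoter in Drosophila Schneider cells; compounds preincubated 1 hr, reporter read after 20 hr at ambient temperature.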
Gal4-VP16 FLuc = VP16 counterscreen qHTS for inhibitors of ROR gamma transcriptional activity | Potency, µM (doses to about 53.6 µM), without a hit: at the highest dose activity, negative = inhibition, most hits filed as inhibitors | AID 2546, 2010 | actives 3.5% (n = 310,000) | Drosophila S2 Gal4-VP16 UAS-luciferase, luminescence, 20 h;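 also: Gal4-VP16 expression switched on by copper sulfate through the metallothionein promoter; % is scaled to controls: 0 for no effect and ±100 for the full control effect; nearly all actives have a fitted effect of over 50% in size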
TGFb SMAD3 inh = qHTS for Inhibitors of TGF-b. HepG2 CAGA-GFP TGF-b/SMAD3 reporter, GFP fluorescence, 18 h; TGF-beta stimulated, 500 pg/mL final. Potency, µM (titrated, usually from 46.1 µM), for inactives: top-dose activity, negative = inhibition, hits mostly inhibitors. actives 1.2% (n = 410,000). AID 588855, 2011; also: % is scaled to controls: 0 for no effect and ±100 for the full control effect; nearly all actives have a fitted effect of over 65% in size
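GFP signal (ex488/em500-530) from TGF-beta-stimulated HEPG2 CAGA-GFP cells, 500 pg/mL final, 18 h at 37 degrees C in DMEM plus 1% FBS, normalized to unstimulated and DMSO-stimulated controls.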
HepG2 tox = qHTS for Inhibitors of TGF-b: Cytotox Counterscreen; HepG2 CAGA-GFP viability, ATP luminescence, 18 h; Potency, µM (highest dose often 46.1 µM), for the others: top-dose activity change, negative = cytotoxicity, usual class: cytotoxic; actives 0.76% (n = 410,000)
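CellTiter-Glo luminescence gave cytotoxicity after 18 hours at 37 degrees C. The cells were HepG2 CAGA-GFP in 1% FBS DMEM, stimulated with 500 pg/mL TGF-beta after compound addition. %Activity was normalised to no-cell wells (complete cell-killing) and DMSO (no toxicity), and curves were fitted and classified.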
ATXN2 expr inh = Primary qHTS for Inhibitors of ATXN expression; HEK-293 ATXN2-luciferase reporter, luminescence, 24 h; Potency, µM (titrated, usually from 57 µM), for the others: top-dose activity change, negative = inhibition, actives largely listed as inhibitors; actives 0.72% (n = 360,000); also: % is scaled to controls: 0 for no effect and ±100 for the full control effect; nearly all actives have a fitted effect of over 55% in size
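ATXN2-luciferase reporter cells (luciferase flanked by upstream and downstream ATXN2 gene portions) were treated 24 h at 37 °C with compounds at up to 57 uM. SteadyGlo luminescence gave expression; GF-AFC fluorescence gave viability.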
Numbers without * were called inactive; i = inactive; ? = inconclusive; nt = not tested or not shown; ! = not active in a repeat; [ ] = remark or other dose. Calls follow the shape of the dose curve; as a rule, active = well fitted curve in the direction sought with a large enough effect; inconclusive = small, poorly fitted or top-dose-only effect, or another doubt; inactive = no such curve, though single readings can be large; an effect the other way counts as inactive or inconclusive. Potency is read from the fitted curve at half-maximal effect.

SMILES | ATXN viability | RORg inh | Gal4-VP16 FLuc | TGFb SMAD3 inh | HepG2 tox | ATXN2 expr inh
CSc1ccc(C2c3c(oc4cc(C)cc(C)c4c3=O)C(=O)N2CCO)cc1 (stereo not given) | i | nt | nt | -4% | -1% | 16%
Cc1ccc(NC(=S)N/N=C/c2c(Cl)cccc2Cl)c(C)c1 | ? | 0.79µM* | 0.89µM* | -28% | 4% | 44%
NCCCCCCNS(=O)(=O)c1cccc2c(Cl)cccc12 | nt | 25% | 15% | ? | -49% | ?
CCOC(=O)Cc1csc(N/N=C/c2ccc(C(F)(F)F)cc2)n1 | i | 0.71µM* | ? | -9% | -6% | ?
CCN1CCN(c2ccc(S(=O)(=O)N3CCCCC3)cc2NC(=O)/C=C/c2ccc([N+](=O)[O-])cc2)CC1 | ? | nt | nt | -27% | -47% | 32µM*
OC(c1ccc(Cl)c(F)c1)c1ncc(-c2ccccc2F)[nH]1 (stereo not given) | i | nt | nt | 4% | -29% | 2%
COc1cc2c(cc1OC)C1(Nc3c-2c(-c2ccccc2)nn3-c2ccccc2)C(=O)Nc2ccccc21 (stereo not given) | i | 1% | -9% | 16µM* | -13% | -17%
COc1cccc(/C=C2\SC(=S)N(CCCC(=O)Nc3ccc(C(=O)O)cc3)C2=O)c1 | i | -8% | -6% | -1% | -18% | 3%
Fc1ccc(F)c(Nc2c3c(nc4ccc(Cl)cc24)CCC3)c1 | ? | nt | nt | ? | 18µM* | ?
C=C1CC[C@@H]2[C@](C)(CO)[C@H](O)CC[C@@]2(C)[C@@H]1/C=C/C1=CCOC1=O | i | -2% | -3% | -30% | -2% | nt
COC(=O)Cn1c(CN2CCc3ccccc3C2)nc2c1c(=O)n(C)c(=O)n2C | i | 6% | 5.6µM* | -8% | -1% | 3%
CC(C)NC(=O)CC(c1ccccc1)c1cc(Br)ccc1O (stereo not given) | i | 20% | -9% | -7% | -23% | -8%
Cc1ccccc1NC(=O)c1sc2nc(-c3ccncc3)ccc2c1N | i | nt | nt | 2% | -39% | 20µM*
O=C(COc1ccc(Cl)cc1)NN=C1CCCCCCC1 | i | 8.9µM* | -15% | 11% | -7% | -12%
O=C(c1cccn2c(=O)c3cc(Cl)ccc3nc12)N1CCN(c2ccccc2F)CC1 | i | nt | nt | -14% | -22% | -5%
O=C(Cc1ccc(F)cc1)NCC1CCCO1 (stereo not given) | i | 11µM* | -21% | 1% | -5% | 21%
CC(=O)Nc1ccc(NC(=O)CSc2nnc(NC(=O)c3cccc(F)c3)s2)cc1 | i | 13µM* | ? | -3% | 0% | 31%
Cc1ccsc1-c1n[nH]c(=S)n1C1CCCCC1 | i | 3.5µM* | ? | 3% | 0% | -13%
COC(=O)[C@H](COC(C)(C)C)NC(=O)O[C@@H]1C(=O)c2cc(Br)ccc2O[C@H]1c1ccc2c(c1)OCO2 | nt | 12% | 0% | nt | nt | nt
CC(C)(C)NC(=S)NC(=O)C12CCC3CC(CC(C3)C1)C2 | i | 0.71µM* | 0% | -5% | -23% | -3%
COc1ccccc1C(=O)NCCC(=O)NCC(c1ccccc1)N(C)C (stereo not given) | i | 11µM* | -10% | 0% | -3% | -2%
COc1ccc(/C=N/N=C2/NC(=O)C(CC(=O)O)S2)cc1OS(=O)(=O)c1ccccc1 (stereo not given) | i | 0% | 1% | 0% | 0% | -9%
CC(C)c1ccc(C(C)NC(=S)NC2CCCCC2)cc1 (stereo not given) | i | 1.4µM* | 2.8µM* | ? | -17% | -38%
c1ccc(CNCCCn2cnc3c(OCc4ccccc4)ncnc32)cc1 | i | nt | nt | 17% | -8% | -6%
COc1ccc(NC(=O)O[C@@H](C)[C@@H]2CN3CCc4c([nH]c5ccc(-c6ccc(OC)cc6)cc45)[C@@H]3C[C@@H]2N(C)C(=O)Nc2ccc(OC)cc2)cc1 | ? | nt | nt | ? | -41% | ?
SMILES | ATXN viability | RORg inh | Gal4-VP16 FLuc | TGFb SMAD3 inh | HepG2 tox | ATXN2 expr inh
O=C1c2ccccc2-c2onc3ccc(NCCCn4ccnc4)c1c23 | ? | 13µM* | -23% | ? | -55% | ?
CCCc1cc2c(=O)c(-c3cscn3)c(C(=O)OCC)oc2cc1O | i | ? | -25% | 0% | -2% | 23%
O=S(=O)(c1ccc(NC(=S)N/N=C/c2cccc(Oc3ccccc3)c2)cc1)N1CCOCC1 | i | 0.89µM* | -7% | -3% | -2% | -27%
COc1cccc([C@@H]2Oc3ccc(OC)cc3/C(=N/O[C@@H](C)c3cc(-c4c(C)cc(C)cc4C)no3)[C@@H]2O)c1 | nt | -1%[10 µM] | -3%[10 µM] | nt | nt | nt
O=C(CCS(=O)(=O)c1ccc(F)cc1)Nc1nnc(-c2ccco2)o1 | i | nt | nt | ? | -1% | 11%
Cc1ccnc(NC(=O)c2ccc(Cl)c(NC(=O)c3ccccc3C)c2)c1 | i | nt | nt | ? | -3% | -9%
Cc1cc(=O)c(C(=O)NCCc2ccccn2)c2n1-c1ccccc1SC(c1cccs1)C2 (stereo not given) | i | nt | nt | nt | nt | nt
c1cc2c(cc1C1CCCCC1)c1c3n2CCCNC3CCC1 (stereo not given) | nt | ? | -99% | 0% | 13µM* | 28µM*
CC(=O)c1cccc(NC(=S)NC(=O)CC(C)(C)C)c1 | i | 13µM* | ? | -7% | -53% | 57%
COc1cccc2c1C(=O)c1c(O)c3c(c(O)c1C2=O)C[C@](O)(C(=O)CO)C[C@@H]3O[C@H]1C[C@H](N)[C@@H](O)[C@H](C)O1 | nt | -4%[10 µM] | 0% | nt | nt | nt
CCO[C@H]1OC(C(=O)N2CCN(Cc3ccccc3)CC2)=C[C@@H](C2CCCCC2)[C@@H]1CCCO | ? | 32% | 0% | ? | -21% | ?
Cc1ccc(NC(=S)NNC(=O)c2cn(C)nc2C)cc1 | i | 11µM* | -2% | 15% | 1% | 5%
CCCCCC(=O)Nc1nnc(CCc2ccccc2)s1 | i | 13µM* | ? | 11% | 2% | 6%
CC(=O)OCC(=O)[C@@]12OC3(CCCC3)O[C@@H]1C[C@H]1[C@@H]3CCC4=CC(=O)C=C[C@]4(C)[C@@]3(F)[C@@H](O)C[C@@]12C | i | 8.9µM* | -8% | 5% | 1% | -38%
Cc1ccc2nc(-c3ccc4c(c3)OCCO4)cn2c1 | i | 0.4µM* | 1.1µM* | -17% | -45% | ?
COc1cnc(-c2ccccn2)nc1N(C)C | ? | 18µM* | ? | -27% | -17% | 16µM*
Cc1ccc2nc(/C=C/c3ccc(N(C)C)cc3)ccc2c1 | nt | nt | nt | 14% | -24% | nt
CC(=O)OC1C=C[C@]2(C)C(CC(OC(C)=O)[C@@]3(C)C4=CC(=O)OC(c5ccoc5)[C@]4(C)CCC23)C1(C)C (stereo not given in full) | nt | -28% | -1% | nt | nt | nt
O=C(Cc1n[nH]c(=O)[nH]c1=O)N/N=C/c1c(O)ccc2ccccc12 | i | 30% | 3% | 5% | 6% | -16%
NC(=O)C1CCN(c2oc(-c3cccs3)nc2S(=O)(=O)c2ccc(Br)cc2)CC1 | ? | nt | nt | -6% | 1% | -23%
CCN(CC)C(=O)Nc1ccc(OCC(O)CNC(C)(C)C)c(C(C)=O)c1 (stereo not given) | i | nt | nt | nt | nt | 5%
CCOC(=O)c1cnc2c(-c3ccccc3)cnn2c1N | i | 1.6µM* | 11µM* | -18% | -1% | 73%
CCOC(=O)c1cc(OC(=O)c2cc(Cl)ccc2OC)n(-c2ccccc2)n1 | i | nt | nt | 18% | 4% | 6%
